Assay outcomes from PubChem.
ASM inhibitor = human S-ASM enzyme inhibition. P17405. placental ASM, HMU-PC fluorogenic substrate, 60 min. Potency, µM (highest dose often 57.5 µM), for inactives: top-dose activity change, negative = inhibition, hits mostly inhibitors. 0.006% of 340,000 active. AID 504937; also: potency is read from the fitted curve at half-maximal effect
Target sequence (P17405 47-631 limits assumed): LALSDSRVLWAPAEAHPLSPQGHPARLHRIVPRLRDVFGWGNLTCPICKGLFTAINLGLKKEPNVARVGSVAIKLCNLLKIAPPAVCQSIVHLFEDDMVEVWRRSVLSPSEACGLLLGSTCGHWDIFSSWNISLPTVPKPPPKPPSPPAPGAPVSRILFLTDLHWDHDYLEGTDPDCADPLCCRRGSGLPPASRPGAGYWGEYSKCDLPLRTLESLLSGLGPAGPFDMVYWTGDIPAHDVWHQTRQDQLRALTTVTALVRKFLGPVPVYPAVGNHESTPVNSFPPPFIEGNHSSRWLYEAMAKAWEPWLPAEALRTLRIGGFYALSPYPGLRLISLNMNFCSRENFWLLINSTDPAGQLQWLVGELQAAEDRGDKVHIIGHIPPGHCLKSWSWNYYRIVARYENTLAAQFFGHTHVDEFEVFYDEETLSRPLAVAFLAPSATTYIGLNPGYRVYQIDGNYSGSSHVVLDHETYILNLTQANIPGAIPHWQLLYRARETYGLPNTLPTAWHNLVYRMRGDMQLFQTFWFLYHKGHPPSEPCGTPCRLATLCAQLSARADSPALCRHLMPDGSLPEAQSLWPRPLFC
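qHTS format. ASM enzyme prepared from human placenta hydrolyses the fluorogenic substrate HMU-PC0 (9 uM final) over 60 min at 37 °C after a 10 min compound preincubation.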
TGFb inhibitor = inhibitors of TGF-b signaling; Potency, µM (series often up to 46.1 µM), for inactives: top-dose activity, negative = inhibition, actives largely listed as inhibitors; HepG2 CAGA-GFP TGF-b/SMAD3 reporter, GFP fluorescence, 18 h; TGF-beta stimulated, 500 pg/mL final; 1.2% of 410,000 active; also: potency is read from the fitted curve at half-maximal effect; % is scaled to controls: 0 for no effect and ±100 for the full control effect; nearly all actives have a fitted effect of over 65% in size
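Read-out: total well GFP (ex488/em500-530) summed from mean per-cell fluorescence. Cells: HEPG2 CAGA-GFP, 1% FBS DMEM, 18 h at 37 degrees C with 500 pg/mL final TGF-beta. Unstimulated wells served as the full-inhibition control; stimulated DMSO wells = 0%.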
DT40 TDP1 no CPT = qHTS for Inhibitors of human tyrosyl-DNA phosphodiesterase 1 (TDP1): qHTS in cells in absence of CPT; 15% of 420,000 active; Potency, µM (highest dose often 46.2 µM), for inactives: at the top dose activity change, negative = growth inhibition, usual class: inhibitors; DT40 Tdp1-/- hTDP1 cells, no CPT, ATP luminescence, 48 h; also: potency is read from the fitted curve at half-maximal effect; % is scaled to controls: 0 for no effect and ±100 for the full control effect; nearly all actives have a fitted effect of over 55% in size
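Growth of hTDP1-complemented DT40 Tdp1-knockout cells is measured by ATP luminescence after at least 48 hr compound exposure at 37 °C, with DMSO substituting for the 20 nM CPT used in the parallel screen.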
DT40 TDP1 CPT = DT40-hTDP1 cell growth loss with CPT. chicken DT40 Tdp1-/-;hTDP1 cells + 20 nM CPT, ATP luminescence, 48 h. Potency, µM (highest dose often 46.2 µM), without a hit: at the highest dose activity change, negative = growth inhibition, actives largely listed as inhibitors. 12% of 420,000 active; also: potency is read from the fitted curve at half-maximal effect; % is scaled to controls: 0 for no effect and ±100 for the full control effect; nearly all actives have a fitted effect of over 55% in size
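Chicken DT40 Tdp1-/- cells complemented with human TDP1, 400 cells/well, exposed to compounds plus 20 nM camptothecin for at least 48 h at 37 C; viability read as ATP content by CellTiter-Glo luminescence.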
IL-1B inflam inh = blocks inflammasome-driven IL-1 beta release; 4.7% of 360,000 active; THP-1 LPS/ATP IL-1B secretion, AlphaLISA, 16 h; hits give low values; activity change, % at 57.5 µM; AID 743279; in the data active = activity change below about -50%; inconclusive = mostly about -30% to -49%; also: % is scaled to controls: 0 for no effect and ±100 for the full control effect
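Secreted IL-1B measured by AlphaLISA bead assay after 16 h compound exposure of THP-1 cells; compounds (final up to 57.5 uM) added 1 h before LPS (250 ng/mL) and ATP (1.25 mM) stimulation; lower signal means less secretion.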
HepG2 tox = counter-screen for TGF-b inhibitors: cytotoxicity in HepG2 cells; Potency, µM (series often up to 46.1 µM), for inactives: at the highest dose activity change, negative = cytotoxicity, most hits filed as cytotoxic; 0.76% of 410,000 active; HepG2 CAGA-GFP viability, ATP luminescence, 18 h; AID 588856; also: potency is read from the fitted curve at half-maximal effect
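HepG2 CAGA-GFP cells (1000/well, DMEM with 1% FBS) received compound, then TGF-beta at 500 pg/mL final, and were incubated 18 hours at 37 degrees C. Viability was read by CellTiter-Glo luminescence. Media-only wells were set as complete cell-killing and DMSO as no toxicity.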
Starred values were filed as active, the others as inactive; i = inactive; u = inconclusive; x = not tested or not shown; [ ] = remark or other dose. Only some compounds are listed: those with a hit (about 19% of all), similar ones and a draw of the others. Unless noted, calls follow the shape of the dose curve; as a rule, active = well fitted curve in the direction sought with a large enough effect; inconclusive = small, poorly fitted or top-dose-only effect, or another doubt; inactive = no such curve, though single readings can be large; an effect the other way counts as inactive or inconclusive.

SMILES | ASM inhibitor | TGFb inhibitor | DT40 TDP1 no CPT | DT40 TDP1 CPT | IL-1B inflam inh | HepG2 tox
O=C(CC[C@H]1O[C@@H](n2ccc(=O)[nH]c2=O)[C@H](O)[C@@H]1O)NCC(c1ccccc1)c1ccccc1 | x | -2% | -16% | -3% | 0 | -13%
COc1ccccc1N1CCN(C(=O)c2cc3c(=O)n(Cc4cccs4)ccc3nc2C)CC1 | x | u | u | u | x | -26%
CCOC(=O)C1=C(N)n2c(s/c(=C\c3cccs3)c2=O)=C(C(=O)OCC)C1c1cccs1 (stereo not given) | -2% | u | 6.5µM* | 4.1µM* | 43 | -2%
COc1c(Cl)cnn(-c2ccccc2)c1=O | 3% | -13% | -7% | 7% | -75* | 0%
CCOC(=O)C1(CCOC)CCN(Cc2ccncc2)CC1 | 6% | 1% | -4% | 15% | 22 | -15%
Cc1ccc2nc(CCl)[n+]([O-])c(-c3ccccc3)c2c1 | -4% | -1% | 16µM* | 26µM* | u | -3%
CNc1ncc(-c2nnnn2-c2ccccc2)c(-c2ccccc2)n1 | 4% | 0% | u | u | 0 | -2%
COc1ccc(Nc2nc(C)nc3c2oc2ccccc23)c(OC)c1 | 254% | -18% | -22% | -15% | 51 | -23%
COC(=O)C1=CN(c2ccc(OC)cc2OC)C(N)=C(C#N)C1c1ccccc1F (stereo not given) | x | x | 0.58µM* | 0.82µM* | 64 | x
Cc1ccc(C)c(NC(=O)N2CCC(N3CCN(Cc4ccc(F)cc4)C(=O)C3=O)CC2)c1 | x | -7% | 0% | -22% | x | -15%
O=S(=O)(c1ccccc1)c1nc(-c2cccs2)oc1N1CCCCC1 | x | -1% | u | 29µM* | x | -5%
CC1C/C(=C\c2ccccc2[N+](=O)[O-])c2nc3ccccc3c(C(=O)O)c2C1 (stereo not given) | 339% | 3% | -13% | -4% | -3 | -4%
CC(C)(C)c1ccc(C(=O)OC/C(O)=C(\C#N)c2nc3ccccc3s2)cc1 | 3% | -27% | u | u | i | 1%
O=C(CN(C(=O)c1csnn1)c1ccccc1C(F)(F)F)NCc1ccccc1 | 2% | 0% | -9% | -20% | -12 | -1%
COc1ccc(NC(=O)C2(C)Cc3c(-c4ccc(NC(C)=O)cc4)ccnc3O2)cc1OC (stereo not given) | x | 4% | 13µM* | u | -25 | 1%
Nc1ncc(-c2ccccc2)c(-c2ccc(O)cc2O)n1 | 5% | u | u | -7% | -92* | -56%
O=C(CSc1cn(CCNC(=O)c2c(F)cccc2F)c2ccccc12)Nc1ccccc1F | x | -8% | 21µM* | u | x | -1%
c1ccc(-c2nc(-c3nccc4ccccc34)oc2-c2ccccc2)cc1 | i | u | u | -28% | -19 | -16%
Cc1cc(C(=O)COC(=O)c2ccc(O)cc2O)c(C)n1C(C)C | -1% | -19% | 13µM* | 18µM* | 7 | -19%
Cc1ccc(S(=O)(=O)N2CCOCC2)cc1NC(=O)CNC(C)c1ccccc1 (stereo not given) | -2% | -2% | -4% | 8% | 1 | 5%
Cc1ccc(C(=O)OCC(=O)NCc2ccccc2)s1 | x | 10% | -21% | 2% | -4 | 2%
COc1ccc2cnoc(=O)c2c1OC | x | x | 7%[9.04 µM] | 17%[9.04 µM] | x | x
CCN(C(=O)c1nn(-c2ccc(OC)c(Cl)c2)c(=O)c2c1c1ccccc1n2C)c1cc(OC)ccc1OC | x | -12% | 15µM* | u | x | -14%
COc1ccc(C(=O)Nc2cccc(C(=O)Nc3cc(C)ccn3)c2)cc1 | -1% | -1% | 21µM* | u | -2 | -4%
